Screening results deposited in PubChem by National Center for Advancing Translational Sciences (NCATS).
A selection: hits, their analogues and other compounds. The true share with any hit is near 3.1%.
TR SRC2 fluor cs = alters Texas Red total fluorescence, flagging assay interference | TRb/SRC2 Texas Red total fluorescence interference | Potency, µM (series often up to 106 µM), for inactives: top-dose fluorescence change, negative = quenching | hit rate 0.29% among 280,000; active = well fitted curve in either direction with a large enough effect; inconclusive = small, poorly fitted or top-dose-only effect
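Human TRβ ligand-binding domain (0.6 uM) and Texas Red SRC2 peptide (20 nM) in Tris buffer with 1 uM T3 and 5% DMSO were incubated with pinned compound for 5 hr at ambient temperature. Total fluorescence was computed as S + 2P (555/632 nm).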
TRb SRC2 PPI = disrupts binding of human TR beta to SRC2. Potency, µM (series often up to 106 µM), inactives show top-dose activity change, negative = inhibition, most hits filed as inhibitors. hit rate 0.065% among 280,000. P10828. TRbeta-SRC2 peptide binding, fluorescence polarization; receptor liganded with 1 µM T3;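 note: plate controls were bound peptide for no effect and peptide without receptor for full effect; nearly all actives have a fitted effect of over 50% in size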
Target sequence (P10828 whole entry, looked up): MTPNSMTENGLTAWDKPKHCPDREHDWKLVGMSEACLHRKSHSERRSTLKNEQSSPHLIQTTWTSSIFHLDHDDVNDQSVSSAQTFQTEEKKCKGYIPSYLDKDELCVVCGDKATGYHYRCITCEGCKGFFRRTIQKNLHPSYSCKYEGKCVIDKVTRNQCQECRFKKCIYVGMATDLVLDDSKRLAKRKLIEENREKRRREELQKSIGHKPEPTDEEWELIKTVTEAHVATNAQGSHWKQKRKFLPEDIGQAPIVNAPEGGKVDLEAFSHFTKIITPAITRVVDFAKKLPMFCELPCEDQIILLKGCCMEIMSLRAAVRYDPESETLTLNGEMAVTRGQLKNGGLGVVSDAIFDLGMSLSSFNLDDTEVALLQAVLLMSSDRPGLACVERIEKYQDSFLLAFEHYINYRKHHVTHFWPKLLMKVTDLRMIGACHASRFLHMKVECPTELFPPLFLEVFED
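Compounds were added to 0.6 uM TRb ligand-binding domain and 20 nM Texas Red-labeled SRC2 peptide in Tris buffer containing 1 uM T3, incubated 5 hr at ambient temperature, then read by fluorescence polarization.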
Tau fibril ThT = blocks human tau fibril formation measured by thioflavin T; hit rate 2.1% among 270,000; Potency, µM (highest dose often 57.4 µM), for the others: top-dose activity, negative = inhibition, usual class: inhibitors; recombinant tau K18 P301L, heparin-induced fibrillization, ThT fluorescence; note: nearly all actives have a fitted effect of over 55% in size
Target sequence (P10636 561-689 P618L limits assumed): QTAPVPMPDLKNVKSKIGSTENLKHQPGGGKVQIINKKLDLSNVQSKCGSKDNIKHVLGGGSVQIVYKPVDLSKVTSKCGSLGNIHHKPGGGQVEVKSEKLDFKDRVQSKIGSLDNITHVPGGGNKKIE
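Using a mix of unlabeled (15 uM) and Alexa 594-labeled (0.24 uM) tau K18 P301L, heparin-triggered fibrillization over 6 hr at 37 C was scored by ThT fluorescence.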
Tau fibril FP = inhibitors of human tau fibril formation | hit rate 0.39% among 280,000 | AID 1468 | P10636 | K18 P301L tau heparin fibrillization, Alexa594 FP, 6 h | Potency, µM (highest dose often 57.7 µM), for the others: at the highest dose activity, negative = inhibition, usual class: inhibitors; note: nearly all actives have a fitted effect of over 55% in size
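Compound effects on tau fibrillization are measured by Alexa 594 fluorescence polarization (ex 555, em 632 nm). K18 P301L tau is used at 15 uM with 0.24 uM labeled tracer, and 20 uM heparin induces aggregation over 6 hr at 37 C.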
Tau fluor counter = counter-screen for tau fibril formation inhibitors; tau K18 P301L (four-repeat tau fragment) Alexa594 fluorescence, heparin fibrillization; Potency, µM (series often up to 57.7 µM), without a hit: at the highest dose activity change, negative = decrease; hit rate 0.93% among 280,000; note: nearly all actives have a fitted effect of over 55% in size
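Human K18 P301L tau (15 uM unlabeled plus 0.24 uM Alexa 594-labeled, final) in 100 mM sodium acetate pH 7 was mixed with compound and 20 uM heparin and incubated 6 hr at 37 C.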
Active calls of the source: *; ? = inconclusive; / = not tested or not shown; [ ] = remark or other dose. Unless noted, calls come from the whole dose curve; as a rule, active = well fitted curve in the direction sought with a large enough effect; inconclusive = small, poorly fitted or top-dose-only effect, or another doubt; inactive = no such curve, though single readings can be large; an effect the other way counts as inactive or inconclusive. Unless noted, % is set by controls: 0 for no effect and ±100 for the full control effect; potency is the fitted concentration of half-maximal effect.

SMILES | TR SRC2 fluor cs | TRb SRC2 PPI | Tau fibril ThT | Tau fibril FP | Tau fluor counter
N#CC1(C#N)CC(C=O)=C(N)C1(C#N)CC(=O)c1ccc(F)cc1 (stereo not given) | 14% | -30% | 14µM* | ? | ?
CN(C)S(=O)(=O)c1cccc(NC(=S)Nc2cc(Cl)cc(Cl)c2)c1 | -4% | -5% | -11% | 25µM* | ?
CC(C)(C)C1CCc2c(sc3nc(-c4cc5ccccc5oc4=O)[nH]c(=O)c23)C1 (stereo not given) | 4% | -8% | -5% | 2% | -6%
Cc1cccc(OCCNc2cc(N3CCN(C)CC3)ccc2[N+](=O)[O-])c1 | -1% | 10% | ? | -12% | ?
Oc1ccccc1N=Nc1ccccc1O | -2% | 2% | ? | 12% | -11%
Cc1nnc(NCc2ccc(F)cc2)c2c1nnn2Cc1ccccc1Cl | 0% | 1% | 14% | 3% | 7%
CC(C)=CCC/C(C)=C/Cc1c(O)ccc(C(=O)/C=C/c2ccc(O)cc2)c1O | -4% | 2% | 20µM* | 7.9µM* | 4.5µM*[quencher]
CCN1/C(=C2\C(=O)N(C)C(=S)N2C)C=Cc2cc(OC)ccc21 | 9% | 1% | -18% | -9% | -9%
CCn1c(CN2CCCCC2)nc2cc(NC(=O)COc3ccccc3C(C)(C)C)ccc21 | 282µM*[quencher] | -21% | -1% | 10% | -1%
CN(C)c1ccc(NC(=O)c2sc(SCC(=O)Nc3ccc(Br)cc3)nc2N)cc1 | 0% | 6% | ? | 13% | -15%
Cc1[nH]c2ccccc2c1/C=N/Nc1nc(N2CCCCC2)nc(N2CCCCC2)n1 | -3% | 4% | ? | ? | 10µM*[quencher]
C=CCn1c(SCC(=O)NC2CCCC2)nc2scc(-c3ccco3)c2c1=O | -19% | -3% | 28µM* | ? | -19%
CCc1ccccc1NS(=O)(=O)c1ccc2c(c1)OCC(C(=O)N1CCCC1)O2 (stereo not given) | -1% | -5% | 1% | -4% | -6%
CCOC(=O)C1CCN(C(=O)CSc2n[nH]c(-c3ccc(OC)cc3)n2)CC1 | -2% | 0% | -9% | -4% | -1%
COc1ccc(Nc2nc3ccccc3s2)cc1 | -11% | -7% | 13% | 4% | 14%
COc1cc(/C=C2\SC(=O)NC2=O)ccc1Oc1ccc([N+](=O)[O-])cc1[N+](=O)[O-] | -9% | -17% | 14µM* | -10% | ?
NNC(=O)COc1cccc(C(F)(F)F)c1 | -3% | -2% | -16% | 0% | -11%
CC(=O)Nc1ccc(N=Cc2c(O)c(C(=O)Nc3ccccc3)cc3ccccc23)cc1 | 0% | -5% | 13µM* | ? | -26%
S=C(NCc1ccc2c(c1)OCO2)Nc1ccc(-c2nc3ccccc3[nH]2)cc1 | -3% | -3% | ? | ? | 13µM*[quencher]
Cc1cc(N2CCN(C)CC2)nc2ccc(NC(=O)Nc3ccc(F)cc3F)cc12 | -4% | -6% | ? | ? | 16µM*[quencher]
O=C(Nc1ccc(S(=O)(=O)N2CCCCC2c2cccnc2)cc1)c1ccc(Br)cc1 (stereo not given) | -3% | -3% | 5% | ? | ?
O=C(Nc1ccc(Br)cc1)c1cc(Br)c(Br)s1 | 0% | 6% | / | / | /
CSC1=C(C#N)C(c2ccccc2Cl)C2=C(N1)c1ccccc1C2=O (stereo not given) | 1% | 5% | 28µM* | ? | ?
Cc1[nH]c2ccccc2c1/C=N/NC(N)=S | -2% | 1% | ? | -2% | -18%
C[C@@]12C=Cc3occc3C1CC[C@@]13C[C@@H](CCC12)[C@@](O)(CO)C3 (stereo not given in full) | ? | 18% | 11µM* | 10µM* | ?
SMILES | TR SRC2 fluor cs | TRb SRC2 PPI | Tau fibril ThT | Tau fibril FP | Tau fluor counter
COc1ccc(-c2csc(Nc3ccccc3)n2)cc1 | -4% | 0% | ? | 6% | 28µM*[quencher]
CCOc1cc(S(=O)(=O)NCCc2c(C)[nH]c3ccc(C)cc23)ccc1Br | 3% | -1% | ? | 15% | 3.5µM*[quencher]
O=C1c2cccc3c([N+](=O)[O-])c(O)cc(c23)C(=O)N1Nc1ccccc1 | -1% | 4% | 5µM* | 4% | -28%
CC(=O)NN1C(=O)/C(=C\c2ccccc2)SC1=S | -2% | -1% | -9% | -8% | -12%
Cc1cccc(C2NC(=O)c3c(sc4c3CCN(C)C4)N2)c1O (stereo not given) | ? | -19%[53 µM] | 16µM* | -13% | -22%
CCn1c(O)c(/C=N/N=C2CCCCC2)c2cc(C3=NNC(=O)CC3)ccc21 | -7% | 1% | 10µM* | -4% | -28%
CCOc1cc(C=C(C(=O)OC)C(=O)OC)ccc1OCc1ccc([N+](=O)[O-])cc1 | -4% | -19% | 13µM* | 17% | -26%
CCOc1ccc(/C=C2\SC(=S)N(NS(=O)(=O)c3ccc(C)cc3)C2=O)cc1OC | -6% | 0% | ? | -6% | -3%
O=[N+]([O-])c1c(Nc2ccccn2)cc(Cl)c2nonc12 | 3% | 5% | / | ? | ?
Cc1cc(C(=O)COC(=O)c2ccc(N)c([N+](=O)[O-])c2)c(C)n1-c1ccc2c(c1)OCO2 | -2%[53 µM] | 0%[53 µM] | ? | 2% | ?
COc1cc(/C=C(\C#N)C(=O)c2c(C)[nH]c3ccccc23)cc(OC)c1OC | -1% | 0% | -13% | -1% | -22%
COC(=O)NC(/C=C/c1ccccc1)[C@]1(C(C)=O)CCCC1=O (stereo not given in full) | 0%[11.2 µM] | 7%[11.2 µM] | -1%[11.5 µM] | 4%[11.6 µM] | -1%[11.6 µM]
CCOc1cc(CNC(=O)Cn2c(=O)c3cccn3c3ccc(F)cc32)cc(OCC)c1OCC | -3% | 7% | -3% | -7% | 0%
O=C1[C@H]2[C@H]3[C@H](O)[C@H](O)C/C(=N/OC[C@@H](O)COCc4ccco4)[C@H]3CC[C@@H]2C(=O)N1Cc1ccc2c(c1)OCO2 | -1%[11.2 µM] | 6%[11.2 µM] | -4%[11.5 µM] | -4%[11.6 µM] | -3%[11.6 µM]
Nn1c(Nc2ccccc2)nc2sc3c(c2c1=O)CCC3 | 1% | -3% | 20µM* | 2% | 28µM*[quencher]
COc1ccc(NC(=O)c2sc3nc4c(cc3c2N)CCCCCC4)cc1Cl | -4% | 3% | ? | 16% | ?
c1csc(-c2nc3c4ccccc4c4ccccc4c3[nH]2)c1 | -12% | 5% | ? | ? | 13µM*[quencher]
O=C1C(Cl)=C(N2CCC(C(=O)O)CC2)C(=O)c2ccccc21 | -24% | ? | 4.5µM* | 11µM* | 10µM*[quencher]
CCCC(=O)OCC(=O)Nc1ccc(N=Nc2ccccc2)cc1 | -2%[53 µM] | -1%[53 µM] | 10µM* | ? | ?
